The source of these data is PubChem BioAssay (NCI).

Structures are written as SMILES. This is part of a sample that, as a whole, favours compounds with a hit. Of some 79,000 tested, about 15% had one in any assay. Unmarked numbers belong to inactive results. Calls of active or inactive are those of the source. Cut-off read from the data, not from the text of the source: active = growth inhibition above about 70%; inactive = the rest. Where a SMILES comes first, the peptide text is derived from it. The star is where a group is joined. Myristoyl = CCCCCCCCCCCCCC(=O)*

Assay [1] is described as follows: NCI Yeast Anticancer Drug Screen. Data for the rad50 strain (AID 155).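 Note: 0% = growth of vehicle-only cultures of the same strain.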 The conditions noted are these: S. cerevisiae rad50 strain growth inhibition; at 50.0 µM; stronger effect = higher value. The method in brief:
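Vehicle-treated cultures provide the reference for the growth inhibition reported for compound-exposed, repair-deficient yeast.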

The nature of assay [2]: NCI Yeast Anticancer Drug Screen. Data for the mec2-1 strain (AID 157). The conditions noted are these: S. cerevisiae mec2-1 strain, at 50.0 µM, stronger effect = higher value. The method in brief:
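Readout is yeast growth inhibition, normalised to vehicle-treated controls, in the mec2-1 strain exposed to compound.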

A short description of assay [3]: NCI Yeast Anticancer Drug Screen. Data for the sgs1 mgt1 strain (AID 161).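 Note: 0% = growth of cultures given vehicle only.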 To be noted: S. cerevisiae sgs1 mgt1 strain, at 50.0 µM, stronger effect = higher value. The method in brief:
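Percent growth inhibition was derived by comparing compound-exposed mutant yeast with vehicle-exposed cultures. The strain carries alterations in DNA damage repair.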

Assay [4] can be described thus: NCI Yeast Anticancer Drug Screen. Data for the cln2 rad14 strain (AID 165).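 Note: 0% = growth equal to vehicle treated cultures.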 To be noted: S. cerevisiae cln2 rad14 strain, at 50.0 µM, stronger effect = higher value. In a few lines: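 Relative to vehicle controls, growth inhibition of compound-treated cln2 rad14 yeast was recorded.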
The nature of assay [5]: NCI Yeast Anticancer Drug Screen. Data for the bub3 strain (AID 167). To be noted: S. cerevisiae bub3 mutant strain, at 50.0 µM, stronger effect = higher value. In a few lines: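 Mutant yeast screening strain plus compound; vehicle-treated cultures serve as the 0% inhibition reference.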
The nature of assay [6]: NCI Yeast Anticancer Drug Screen. Data for the mlh1 rad18 strain (AID 175). The conditions noted are these: S. cerevisiae mlh1 rad18 strain growth inhibition; at 50.0 µM; stronger effect = higher value. In a few lines:
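Test agents were incubated with a yeast strain of defined genotype (DNA damage repair defect). Inhibition of growth was derived by comparison with vehicle-exposed cultures.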

Turning to `Nc1nc(N)c2c(n1)NCN(OCCOc1ccc(Cl)cc1Cl)C2`, the growth inhibition in assay [1] was 1.1%; in assay [2], 3%; in assay [3] it was 9.15%; in assay [4] it was -26.8%; in assay [5] it was -14.8%; in assay [6], 9.8%.

Consider `CS1(C)=NC(=O)C2=C(N=1)c1ccccc1S2(=O)=O`, for which the growth inhibition in assay [1] was -10.9%; in assay [2], -6%; in assay [3], -19%; in assay [4], -19.6%; in assay [5] it was 1.85%; in assay [6], -7.85%.

As to `CC(C)=CCC/C(C)=N\Nc1ccc([N+](=O)[O-])cc1[N+](=O)[O-]`, the growth inhibition in assay [1] was -39.4%; in assay [2] it was -6.7%; in assay [3], 4.75%; in assay [4] it was -15.6%; in assay [5], 2.15%; in assay [6], 5.4%.

As for `Oc1ccc(N=Cc2ccc3ccccc3n2)cc1`, the growth inhibition in assay [1] was 36%; in assay [2] it was 1.55%; in assay [3], 19.1%; in assay [4] it was 10.3%; in assay [5], -19.8%; in assay [6] it was 4.2%.

Regarding `Cc1ccccc1NC(=O)CN1CCCC(C)C1` (stereo unspecified), the growth inhibition in assay [1] was 10.7%; in assay [2], -34.8%; in assay [3], 0.9%; in assay [4] it was 11.3%; in assay [5], -16.2%; in assay [6], 5.45%.

Regarding `CC#CC(O)(C(=O)OCCCN(C)C)C1CCCCC1` (stereo unspecified), the growth inhibition in assay [1] is 12.4%; in assay [2], 3.55%; in assay [3], 3.85%; in assay [4], 2.25%; in assay [5] it was 8.3%; in assay [6], 9.25%.

In the case of `CN1N=C(c2ccncc2)OC1c1ccc(C(F)(F)F)cc1` (stereo unspecified), the growth inhibition in assay [1] was 13.9%; in assay [2] it was -20.6%; in assay [3], 1.35%; in assay [4] it was 11.3%; in assay [5], -19.6%; in assay [6], -12.5%.

On to `Cc1ccc(-c2cc(=O)c3cccc(CC(=O)O)c3o2)cc1`, for which the growth inhibition in assay [1] is 47.4%; in assay [2], -38.9%; in assay [3], -20.5%; in assay [4], -3.45%; in assay [5], -25.8%; in assay [6], -1.2%.

As for `ClCCOc1ccc2ccccc2c1`, the growth inhibition in assay [1] was 13.4%; in assay [2] it was -6.1%; in assay [3], 0.55%; in assay [4], 4.05%; in assay [5] it was 0.5%; in assay [6], 12.1%.

Take `CCCCCCCCCCCCCC(=O)NCC(=O)NC(C)C(=O)NC(CCCNC(=N)N)C(=O)NC(C)C(=O)NC(CO)C(=O)NC(C(=O)NC(CC(C)C)C(=O)NC(CO)C(=O)NCC(=O)NCC(=O)NC(CCC(=O)O)C(=O)NC(CC(C)C)C(=O)NC(CC(=O)O)C(=O)NC(CCCNC(=N)N)C(=O)NC(Cc1c[nH]c2ccccc12)C(=O)NC(Cc1ccc(O)cc1)C(N)=O)C(C)C` (stereo unspecified) (Myristoyl-GARASVLSGGELDRWY-NH2; configuration not given here): the growth inhibition is -4% in assay [1]; -6.9% in assay [2]; -12.7% in assay [3]; 8.8% in assay [4]; -40.4% in assay [5]; -6.5% in assay [6].

As for `CC1(C)Cc2c(oc3ncnc(N)c23)CS1`, the growth inhibition in assay [1] was -10.3%; in assay [2], -14.1%; in assay [3], -8.8%; in assay [4], -4.75%; in assay [5] it was -4.65%; in assay [6], 9.2%.

With `CSC(=S)S(=O)(=O)C12CC3CC(CC(C3)C1)C2`, the growth inhibition was 90.5% (active) in assay [1]; 93.2% (active) in assay [2]; 89.5% (active) in assay [3]; 90% (active) in assay [4]; 86.5% (active) in assay [5]; 92.6% (active) in assay [6].

In the case of `CCCCS(=O)(=O)c1ccc(Cl)cc1`, the growth inhibition was -2.65% in assay [1]; -13.9% in assay [2]; -4.45% in assay [3]; -16% in assay [4]; -3.9% in assay [5]; 21.9% in assay [6].

Regarding `CCCC1OCC(CC)C(CCC)O1` (stereo unspecified), the growth inhibition in assay [1] is 25.5%; in assay [2], 4.95%; in assay [3], 6.25%; in assay [4] it was -37%; in assay [5], 7.4%; in assay [6], 2.7%.

For `CC(C#N)(CCl)OS(=O)(=O)CCCl` (stereo unspecified), the growth inhibition in assay [1] is 37.4%; in assay [2], 21.4%; in assay [3], 6.4%; in assay [4] it was 16.9%; in assay [5], 48.7%; in assay [6], 25.4%.

In the case of `N#CSCc1cc(Cl)c(CSC#N)c(Cl)c1Cl`, the growth inhibition is -6.95% in assay [1]; 22.2% in assay [2]; -3% in assay [3]; 16.6% in assay [4]; 13.2% in assay [5]; 31.4% in assay [6].

Consider `Nc1nnc2nc(CC(=O)c3ccccc3)c(CC(=O)c3ccccc3)nn12`, for which the growth inhibition is -5.4% in assay [1]; -2.9% in assay [2]; 3% in assay [3]; 32.6% in assay [4]; -29% in assay [5]; 16.2% in assay [6].

Turning to `CC(=O)OCc1cc2c(cc1CNCc1ccccc1)OCO2`, the growth inhibition is 12.5% in assay [1]; -2.15% in assay [2]; 7.25% in assay [3]; -31.4% in assay [4]; 5% in assay [5]; 7.25% in assay [6].

For the compound `C=C1C(=O)O[C@@H]2/C=C(\C)CC/C=C(/COC(C)=O)C[C@@H](OC(C)=O)[C@@H]12`, the growth inhibition in assay [1] is 7.4%; in assay [2], -28.2%; in assay [3], 20.1%; in assay [4] it was 0.35%; in assay [5], -1.4%; in assay [6], -30.1%.

Take `COc1cc([C@@H]2c3cc4c(cc3[C@](C)(O)[C@H]3COC(=O)[C@H]23)OCO4)cc(OC)c1OC`: the growth inhibition was 19.7% in assay [1]; 10.4% in assay [2]; 14.1% in assay [3]; 22.8% in assay [4]; 19.1% in assay [5]; 11% in assay [6].

`Cc1ccccc1Nc1nc2ccccc2nc1NS(=O)(=O)c1ccccc1`: the growth inhibition was 5.1% in assay [1]; 0% in assay [2]; 5.85% in assay [3]; -0.8% in assay [4]; 18.1% in assay [5]; -58.4% in assay [6].
